# Shown is part of a subset that was picked to be rich in hits.
# ERK EGF block: inhibitors of EGF-stimulated ERK signaling pathway; HEK293-V1b, EGF-stimulated phospho-ERK AlphaScreen; Potency, µM (top dose mostly 11.5 µM), for inactives: at the top dose activity change, negative = inhibition, actives largely listed as inhibitors; 130,000 tested, 0.41% active; AID 1454;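 further: potency means the concentration at half of the fitted maximal effect; plate controls were stimulated vehicle wells for no effect and unstimulated vehicle basal for full effect; nearly all actives have a fitted effect of over 55% in size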
#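 V1b-HEK293, 1% FBS o/n; cpd 30 min 37C; EGF 25 nM final, 5 min; lyse 10 min; AlphaScreen beads 5 h RT. Normalized DMSO basal vs EGF max; Hill AC50.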
# cRaf kinase inh: blocks human c-Raf kinase activity. shares compounds with ERK EGF block. c-Raf kinase inhibition, homogeneous biochemical assay. activity change, negative = inhibition, % at 76.9 µM. 70 tested, under 10 active. AID 1728
# Target sequence (P04049 whole entry, looked up): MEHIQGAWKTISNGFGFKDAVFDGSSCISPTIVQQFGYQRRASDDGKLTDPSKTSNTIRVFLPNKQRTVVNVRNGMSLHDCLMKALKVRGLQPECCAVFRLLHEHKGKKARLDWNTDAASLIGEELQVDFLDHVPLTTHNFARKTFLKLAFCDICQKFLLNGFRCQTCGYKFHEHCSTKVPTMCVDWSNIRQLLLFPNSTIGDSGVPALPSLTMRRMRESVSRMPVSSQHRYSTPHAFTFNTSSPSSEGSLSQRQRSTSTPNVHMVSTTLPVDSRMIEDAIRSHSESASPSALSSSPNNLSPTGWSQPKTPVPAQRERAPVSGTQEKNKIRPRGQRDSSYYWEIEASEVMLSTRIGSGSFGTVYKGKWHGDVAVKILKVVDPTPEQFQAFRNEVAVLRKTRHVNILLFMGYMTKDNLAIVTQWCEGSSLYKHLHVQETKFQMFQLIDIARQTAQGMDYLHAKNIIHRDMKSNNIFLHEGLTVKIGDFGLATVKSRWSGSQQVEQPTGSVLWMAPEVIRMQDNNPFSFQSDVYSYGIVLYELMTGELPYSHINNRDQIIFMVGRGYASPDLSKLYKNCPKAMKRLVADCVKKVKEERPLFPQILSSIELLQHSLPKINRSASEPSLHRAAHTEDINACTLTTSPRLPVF
# MEK inh: MEK1 (human) kinase inhibition. homogeneous MEK kinase activity assay, ERK pathway. 70 tested, under 10 active. Potency, µM (doses to about 76.9 µM), for inactives: at the top dose activity change, negative = inhibition, hits mostly inhibitors. AID 1732. shares compounds with ERK EGF block
# * hit, by the source's call; ? = inconclusive; . = no result given; ! = a repeat was not active; [ ] = another dose, or the depositor's remark. The call rests on the fitted dose curve; in most records, active means well fitted curve in the direction sought with a large enough effect; inconclusive means small, poorly fitted or top-dose-only effect, or another doubt; inactive means no such curve, though single readings can be large; an effect the other way counts as inactive or inconclusive.
SMILES,ERK EGF block,others
Cn1nc(-c2ccccc2)nc2c(=O)n(C)c(=O)nc1-2,.,cRaf kinase inh=?;MEK inh=0.71µM*
C[C@H]1CC[C@@]2(NC1)O[C@@H]1C[C@H]3[C@@H]4CC[C@@H]5C[C@@H](O)CC[C@@]5(C)[C@@H]4CC[C@]3(C)[C@@H]1[C@@H]2C,1%[25.7 µM],
CN(C)c1ccc(/C=C2\C(=O)NC(=O)N(Cc3ccc(F)cc3)C2=O)cc1,5%[57.5 µM],
CCCCCCCCCCCCC/C=C/[C@@H](O)[C@@H](N)COP(=O)([O-])OCC[N+](C)(C)C,-16%,
c1ccc(CN2CCC3(CCNCC3)CC2)cc1,-3%,
Cc1nc2c(=O)n(C)c(=O)nc-2n(C)n1,22%,cRaf kinase inh=?;MEK inh=?
c1ccc(N2CCC3(CCNCC3)CC2)nc1,-13%,
O=C1C=CC[C@@H]2[C@H]3CCCN4CCC[C@@H](CN12)[C@@H]34,-5%,
CCC1C2CC3C4N(C)c5ccccc5[C@]45CC(C2C5O)N3C1O (stereo not given in full),21%,
CCc1ccc(C(=O)NN(C(=O)c2cc(C)cc(C)c2)C(C)(C)C)cc1,4%,
CC[C@H]1C2CC3[C@@H]4N(C)c5ccccc5[C@]45C[C@@H](C2[C@H]5O)N3[C@@H]1O (stereo not given in full),-6%,
Cc1cc(C)cc(C(=O)OC2C[C@H]3CC[C@@H](C2)N3C)c1 (stereo not given in full),7%,
CNc1ccc2oc(C[C@H]3O[C@@]4(CC[C@H]3C)O[C@H]([C@H](C)C(=O)c3ccc[nH]3)[C@H](C)C[C@H]4C)nc2c1C(=O)O,14µM*!,
C=C1C(=O)O[C@H]2[C@H]1[C@H](OC(=O)CC(=O)O[C@@H]1C[C@@H](C)[C@@H]3C=CC(=O)[C@@]3(C)[C@H]3OC(=O)C(=C)[C@H]13)C[C@@H](C)[C@H]1C=CC(=O)[C@]12C,13%[57.5 µM],
O=c1[nH]c(O)c(/C=C2/C=CC(c3cc(Cl)ccc3Cl)=N2)c(=O)[nH]1,28µM*,
Cc1ncc(CN2CC=C(c3ccccc3)CC2)c(N)n1,6%,
C[C@@H]1O[C@@H](O[C@H]2CC[C@]3(C=O)C4CC[C@]5(C)[C@@H](C6=CC(=O)OC6)CC[C@]5(O)[C@@H]4CC[C@]3(O)C2)[C@H](O)[C@H](O)[C@H]1O (stereo not given in full),10%,
C=CCN1C(=O)NC(=O)/C(=C/C=C/c2ccccc2)C1=O,22µM*,
COC(=O)[C@]1(C)CC[C@@]2(C)CC[C@@]3(C)C4=CC=C5C(=CC(=O)C(O)=C5C)[C@@]4(C)CC[C@@]3(C)C2C1 (stereo not given in full),14µM*,
NC(=O)c1cn(C2OC(CO)C(O)C2O)c2ncnc(N)c12 (stereo not given),-2%,
N#Cc1ccc(CN2CCC3(CC2)CCN(C(=O)Oc2ccccc2)CC3)cc1,-3%,
CC1O[C@@H](OC2CC[C@@]3(C=O)C4CC[C@]5(C)C(C6=CC(=O)OC6)CC[C@@]5(O)C4CC[C@]3(O)C2)C(O)C(O)C1O (stereo not given in full),5%,
CC1N(P(=O)(c2ccccc2)c2ccccc2)CC(O)(c2ccccc2)CC12CC2 (stereo not given),-3%,
O=C(Nc1cccc(F)c1)N1CCCC2(CCN(C(=O)Oc3ccccc3)CC2)C1,9%,
O[N+]1=CC=CCC1=S.On1ccccc1=S.[Zn],20µM*,
SMILES,ERK EGF block,others
CCCCCCCCCCCCCCC[C@@H](O)[C@@H](N)COP(=O)(O)O,-17%,
CC1O[C@@H](O[C@@H]2C(O)C[C@H](O[C@@H]3C(O)C[C@@H](OC4CC[C@@]5(C)C6CC[C@]7(C)C(C8=CC(=O)OC8)CC[C@@]7(O)C6CC[C@@H]5C4)OC3C)OC2C)CC(O)[C@H]1O (stereo not given in full),10%,
CN1CC[C@@]2(c3cccc(O)c3)Cc3nc4ccccc4cc3C[C@H]2C1,18%,
Cc1nn(Cc2ccccc2)c(C)c1C=C1C(=O)NC(=S)NC1=O,5%,
COC(=O)C12CC3=CCC4C(=O)N(c5ccccc5)C(=O)C4C3Cc3ccccc3[C@@H]1CNC2=O (stereo not given in full),0%,
C=CCc1cc(OC)c2c(c1OC)OCO2,19%,
COc1ccc2c(c[n+](C)c3c4cc5c(cc4ccc23)OCO5)c1OC,13µM*,
CC/C=C\C[C@@H](/C=C/C=C\C/C=C\C/C=C\CCCC(=O)O)OO,-10%,
O=C1NC(=O)N(CCc2ccc(F)cc2)C(=O)/C1=C\C=C\c1ccccc1,-9%,
CCn1nc(-c2ccccc2)nc2c(=O)n(C)c(=O)nc1-2,0%,cRaf kinase inh=?;MEK inh=0.63µM*
CCCN1[C@@H]2C[C@@H](O)CC[C@@H]2C[C@H]1C(=O)OC,-3%,
CCCCC[C@@H](/C=C/C=C\CCCCCCCCCC(=O)O)OO,-4%,
O=C1C=C2C=CC3C[C@@]2(O1)C1CCCCN31 (stereo not given in full),2%,
COc1ccc2c(c1OC)CN1CCc3cc4c(cc3[C@H]1C2)OCO4,5%[25.7 µM],
CCN(CC)c1ccc(C=C2C(=O)NC(=S)NC2=O)cc1,28µM*,
CN1CCN(c2ccc(S(=O)(=O)C(F)(F)F)cc2[N+](=O)[O-])CC1,-6%,
CC1OC(=O)C(C(C)C)NC(=O)C(C(C)C)OC(=O)C(C(C)C)NC(=O)C(C)OC(=O)C(C(C)C)NC(=O)C(C(C)C)OC(=O)C(C(C)C)NC(=O)C(C)OC(=O)C(C(C)C)NC(=O)C(C(C)C)OC(=O)C(C(C)C)NC1=O (stereo not given),7%,
CC(=O)OC1CCC23C(=O)OC45CCC(C6=CC(=O)OC6)C4(C)CCC2C5CCC3(O)C1 (stereo not given),12%,

# Assay outcomes: PubChem, National Center for Advancing Translational Sciences (NCATS)
